The panel holds about 83,000 compounds, 20% with a hit somewhere; the sample as a whole holds those more often.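 Each cell line was grown in a 96-well plate and treated with one concentration of compound for 48 hours. Values below 10 were considered active.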 Values without a mark were called inactive. Active and inactive are the calls of the source.

Among the test systems are NCI-H23 lung; NCI-H226 lung; NCI-H322M lung; HOP-62 NSCLC; NCI-H460 lung; NCI-H522 lung; A549/ATCC NSCLC; 786-0 renal; COLO 205 colon.
Test in all cases: NCI-60 one-dose screen, 48 h (100 = growth as untreated, 0 = no growth, -100 = all killed)
Holding throughout (conditions): 10 µM unless noted

In the case of `Cc1ccc(C(=O)NN2C(=O)/C(=C/C=C/c3ccco3)SC2=S)cc1`, the growth in the assay with NCI-H23 lung is 96.7%; in the assay with NCI-H226 lung it was 96.1%; with NCI-H322M lung, 85.4%; in the assay with HOP-62 NSCLC, 105%; with NCI-H460 lung it was 88.3%; in the assay with NCI-H522 lung, 83.5%. Further, the values for the growth with A549/ATCC NSCLC, with 786-0 renal and with COLO 205 colon were 82.4%, 106% and 126%, respectively.

Take `O=C(CCn1c[n+](CC(=O)c2ccc(F)cc2)c2ccccc21)Nc1cccc2cccnc12`: the growth is 83.4% in the assay on NCI-H23 lung; 78.1% in the assay with NCI-H226 lung; 93.9% in the assay with NCI-H322M lung; 85.7% in the assay with HOP-62 NSCLC; 88.3% in the assay with NCI-H460 lung; 67.5% with NCI-H522 lung. For the same compound, the growth with A549/ATCC NSCLC was 102%; in the assay on 786-0 renal, 102%; with COLO 205 colon it was 55.7%.

Take `Cc1ccc(N2C(=O)/C(=C/C=C/c3ccco3)SC2=S)cc1`: the growth is 98.9% in the assay with NCI-H23 lung; 102% in the assay on NCI-H226 lung; 96.4% in the assay on NCI-H322M lung; 95.9% in the assay with HOP-62 NSCLC; 88.9% with NCI-H460 lung; 81.8% with NCI-H522 lung. Further, the growth in the assay on A549/ATCC NSCLC is 86.3%; in the assay with 786-0 renal, 104%; with COLO 205 colon, 94.3%.

With `CC(C)(C)c1ccc(-c2nnc(-c3nc4ccccc4nc3Cl)o2)cc1`, the growth with NCI-H23 lung is 90.9%; in the assay on NCI-H226 lung, 86.5%; in the assay on NCI-H322M lung it was 92.9%; with HOP-62 NSCLC it was 11.1%; with NCI-H460 lung, 88.1%; in the assay on NCI-H522 lung, 99.1%. Moreover, the results for the growth in the assay on A549/ATCC NSCLC, in the assay on 786-0 renal and with COLO 205 colon were 102%, 105% and 104%, respectively.

Consider `COc1cc2oc(-c3cccc(C(=O)N[C@@H](CC(C)C)C(=O)OC(C)(C)C)c3)cc(=O)c2c(OC)c1OC`, for which the growth is 60.6% in the assay on NCI-H23 lung; 72.6% in the assay on NCI-H226 lung; 90.4% in the assay on NCI-H322M lung; 43.4% in the assay with HOP-62 NSCLC; 37.8% in the assay with NCI-H460 lung; 83.1% in the assay with NCI-H522 lung. Besides, the growth is 76% in the assay on A549/ATCC NSCLC, 67.9% in the assay with 786-0 renal and 92.8% in the assay with COLO 205 colon.

Take `FC(F)(F)c1cc(Nc2cccc(Oc3ccc(NC4=NCCN4)nc3)c2)ccc1Cl`: the growth in the assay with NCI-H23 lung was 19.5%; in the assay with NCI-H226 lung it was 41.9%; in the assay with NCI-H322M lung, -3.79% (active); in the assay with HOP-62 NSCLC, -47.9% (active); with NCI-H460 lung, -69.2% (active); with NCI-H522 lung it was 2.14% (active). The growth in the assay on A549/ATCC NSCLC was 12.1%; in the assay with 786-0 renal it was -11.4% (active); in the assay with COLO 205 colon it was -38.3% (active).

Turning to `O=C1/C(=C/C=C/c2ccco2)SC(=S)N1c1ccccc1`, the growth with NCI-H23 lung is 70.7%; in the assay with NCI-H226 lung, 67.8%; with NCI-H322M lung, 87.2%; in the assay on HOP-62 NSCLC, 104%; in the assay with NCI-H460 lung, 91.2%; in the assay with NCI-H522 lung, 58%. Moreover, the growth is 52.9% in the assay with A549/ATCC NSCLC, 71.1% in the assay on 786-0 renal and 83.2% in the assay on COLO 205 colon.

Take `CCNC(=O)N1CCc2cc(OC)c(OCCc3ccc(OC)c(N)c3)cc2C1c1cc(C)c(C)cc1C` (stereo unspecified): the growth with NCI-H23 lung is 41.8%; in the assay with NCI-H226 lung it was 44.7%; in the assay on NCI-H322M lung, 53.6%; in the assay on HOP-62 NSCLC, 34.2%; in the assay on NCI-H460 lung, 4.34% (active); in the assay on NCI-H522 lung, 5.26% (active). The values for the growth with A549/ATCC NSCLC, in the assay with 786-0 renal and in the assay on COLO 205 colon were 19.6%, 23.3% and 55.9%, respectively.

For the compound `NS(=O)(=O)c1ccc(Nc2nc(SCC(=O)c3ccc(Cl)cc3)nc3c2CCCC3)cc1`, the growth with NCI-H23 lung was 53.9%; in the assay on NCI-H226 lung it was 56.6%; in the assay on NCI-H322M lung it was 87%; in the assay with HOP-62 NSCLC it was 70%; in the assay on NCI-H460 lung, 21%; in the assay with NCI-H522 lung, 67.7%. For the same compound, the figures for the growth with A549/ATCC NSCLC, with 786-0 renal and with COLO 205 colon were 38.9%, 84.7% and 46%, respectively.

In the case of `COc1cc(OC)c(S(N)(=O)=O)cc1C(=O)/C=C/c1ccc(Cl)cc1`, the growth with NCI-H23 lung was 6.85% (active); in the assay on NCI-H226 lung, -26% (active); in the assay with NCI-H322M lung, 16.3%; in the assay on HOP-62 NSCLC, 9.71% (active); in the assay with NCI-H460 lung it was -11.2% (active); in the assay on NCI-H522 lung, -6.47% (active). Besides, the results for the growth in the assay with A549/ATCC NSCLC, with 786-0 renal and in the assay with COLO 205 colon were 6.83% (active), 13.8% and -30% (active), respectively.

On to `COc1ccc2[nH]cc(-c3csc4nc(-c5ccccc5)cn34)c2c1`, for which the growth in the assay with NCI-H23 lung is 30.8%; in the assay with NCI-H226 lung it was 31.4%; in the assay on NCI-H322M lung it was 64.6%; in the assay with HOP-62 NSCLC it was 24.5%; in the assay with NCI-H460 lung it was 2.01% (active); in the assay with NCI-H522 lung it was -34% (active). Also, the growth in the assay with A549/ATCC NSCLC is 29.9%; with 786-0 renal it was 51.6%; in the assay with COLO 205 colon it was -32.6% (active).

For `CCOC(=O)c1c(Nc2ccccc2)nn2c(-c3ccccc3)ccnc12`, the growth is 86.2% in the assay with NCI-H23 lung; 85.3% with NCI-H226 lung; 94.2% in the assay on NCI-H322M lung; 101% in the assay with HOP-62 NSCLC; 97.9% in the assay on NCI-H460 lung; 87.9% with NCI-H522 lung. The growth in the assay on A549/ATCC NSCLC was 92.4%; in the assay with 786-0 renal, 86.6%; in the assay on COLO 205 colon, 99.5%.

On to `C=C1CC[C@@H]2[C@](C)(CO)[C@H](O)CC[C@@]2(C)[C@@H]1C/C(O)=C1\CCOC1=O`, for which the growth is 104% in the assay with NCI-H23 lung; 108% in the assay on NCI-H226 lung; 103% with NCI-H322M lung; 102% in the assay with HOP-62 NSCLC; 103% in the assay with NCI-H460 lung; 82.5% in the assay with NCI-H522 lung. For the same compound, the values for the growth in the assay with A549/ATCC NSCLC, in the assay on 786-0 renal and with COLO 205 colon were 96%, 111% and 130%, respectively.

Turning to `Cc1ccc2c(c1)C13C(=C2Br)CCCN1C(=O)c1ccccc13` (stereo unspecified), the growth was 92.8% with NCI-H23 lung; 92.3% in the assay with NCI-H226 lung; 97.5% in the assay with NCI-H322M lung; 96.9% in the assay with HOP-62 NSCLC; 105% in the assay with NCI-H460 lung; 80.8% in the assay on NCI-H522 lung. Also, the figures for the growth in the assay with A549/ATCC NSCLC, in the assay on 786-0 renal and in the assay with COLO 205 colon were 98.1%, 84.3% and 108%, respectively.
